# Experimental data: PubChem BioAssay (NCI)
# The panel holds about 83,000 compounds, 20% with a hit somewhere; the sample as a whole holds those more often.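 For each line, cells grew in 96-well plates with the test compound present at a single concentration for 48 hours.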 Unmarked numbers belong to inactive results. Active and inactive are the calls of the source. Rule for the calls: active = growth percent below 10; inactive = the rest.
# Key:
# Assay in all cases: NCI-60 one-dose screen, 48 h (100 = growth as untreated, 0 = no growth, -100 = all killed)
# Details in all cases: 10 µM unless noted
# DU-145 prostate = tested on: DU-145 prostate
# K-562 leukemia = tested on: K-562 leukemia
# MALME-3M melanoma = tested on: MALME-3M melanoma
# MDA-MB-231 breast = tested on: MDA-MB-231 breast
# RXF 393 renal = tested on: RXF 393 renal
# SF-268 CNS = tested on: SF-268 CNS
# SF-295 CNS = tested on: SF-295 CNS
# SF-539 CNS = tested on: SF-539 CNS
# UACC-257 melanoma = tested on: UACC-257 melanoma
# M14 melanoma = tested on: M14 melanoma
# HCT-15 colon = tested on: HCT-15 colon
# HT29 colon = tested on: HT29 colon
# SNB-75 CNS = tested on: SNB-75 CNS
# SNB-19 CNS = tested on: SNB-19 CNS
# U251 CNS = tested on: U251 CNS
# PC-3 prostate = tested on: PC-3 prostate
# SK-MEL-5 melanoma = tested on: SK-MEL-5 melanoma
# UACC-62 melanoma = tested on: UACC-62 melanoma
# LOX IMVI melanoma = tested on: LOX IMVI melanoma
# SK-MEL-28 melanoma = tested on: SK-MEL-28 melanoma
SMILES,growth (DU-145 prostate),growth (K-562 leukemia),growth (MALME-3M melanoma),growth (MDA-MB-231 breast),growth (RXF 393 renal),growth (SF-268 CNS),growth (SF-295 CNS),growth (SF-539 CNS),growth (UACC-257 melanoma),growth (M14 melanoma),growth (HCT-15 colon),growth (HT29 colon),growth (SNB-75 CNS),growth (SNB-19 CNS),growth (U251 CNS),growth (PC-3 prostate),growth (SK-MEL-5 melanoma),growth (UACC-62 melanoma),growth (LOX IMVI melanoma),growth (SK-MEL-28 melanoma)
CCOC(=O)C(=Cc1ccc(-c2ccccc2)cc1)C(=O)OCC,36.6%,20%,70.6%,53.3%,43%,37.5%,52.5%,21.4%,44.4%,42.5%,13.3%,4.16% (active),38%,54.9%,21.3%,31.8%,54.8%,35.4%,-56.6% (active),31.1%
NC(=O)c1cnc(Nc2cccc(N)c2)nc1NCCCNC(=O)C1CCC1,75.9%,52%,80.3%,50.1%,21.4%,76.2%,69.3%,5.4% (active),107%,55.4%,101%,92.9%,53.8%,82.8%,64.8%,72.4%,84.6%,70%,68.7%,92%
O=C1/C(=C\c2cccc3nccnc23)SC(=S)N1CCc1ccc(O)cc1,98.1%,88.5%,87.3%,83.8%,107%,97%,101%,97.7%,100%,96.3%,101%,116%,89%,94.4%,107%,–,95%,76.4%,94.5%,99.5%
Cc1ccc(CNc2c3ccccc3nc3ccccc23)cc1,33.5%,2.99% (active),16.2%,43.2%,10.1%,51.9%,31.3%,18.1%,39.4%,28%,15.6%,10.3%,41.7%,29.7%,26%,24.3%,30.1%,43.4%,11.8%,59.5%
CN(CCCNC(=O)Cc1ccc2ccc3cccc4ccc1c2c34)CCCNc1cc(-c2ccc3ccccc3c2)nc2ccccc12,-90.7% (active),-82.8% (active),-57.7% (active),-75.2% (active),-24.1% (active),-77.6% (active),-36% (active),-96.1% (active),-70% (active),-74.4% (active),-69% (active),-80.8% (active),-94.6% (active),-82.8% (active),-49.3% (active),-87.5% (active),-93.1% (active),-51.6% (active),-54% (active),-85.7% (active)
CC(C)CCN(CCC(C)C)CC(O)c1cc2c(c3ccccc13)CCCC2 (configuration not stated),60.8%,43.5%,94.3%,37.7%,62.1%,71.9%,76.5%,82.1%,99.4%,89.3%,59.4%,32.2%,91.6%,97.8%,72.9%,–,72.7%,49.8%,51.9%,94.7%
CCN1C(=O)N(CC)C2C1NN=c1s/c(=C\c3ccc[nH]3)c(=O)n12 (configuration not stated),-11.9% (active),10.2%,34.5%,30.6%,-26.6% (active),44.6%,12.4%,-21.5% (active),46.7%,-5.38% (active),24.4%,-10.4% (active),-23.6% (active),24.9%,9.08% (active),–,30%,25.7%,43%,46%
CCN(CC)CCN1C(=O)c2c(c(C)c3c(oc4ccc(OC)cc43)c2C)C1=O,94.1%,90.5%,91.9%,96.3%,82.2%,94.9%,105%,94.1%,101%,103%,90%,87.5%,116%,88%,87.3%,90.7%,82.7%,97%,93.3%,91.6%
